Assay results: PubChem BioAssay (NCI)
About 83,000 compounds went through this panel and 20% of them were active in at least one assay; those are over-represented in the sample as a whole.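 Negative percent growth values reflect cell death: -40 means 40% of the cells present at the start died, and -100 means all died.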 Values without a mark were called inactive. Activity calls are given as the source filed them. The calls were made as follows: active = growth percent below 10; inactive = the rest.

Columns and labels:
Assay in all cases: NCI-60 one-dose screen, 48 h (100 = growth as untreated, 0 = no growth, -100 = all killed)
Conditions in all cases: 10 µM unless noted
[1] = system: DU-145 prostate
[2] = system: K-562 leukemia
[3] = system: MALME-3M melanoma
[4] = system: MDA-MB-231 breast
[5] = system: RXF 393 renal
[6] = system: SF-268 CNS
[7] = system: SF-295 CNS
[8] = system: SF-539 CNS
[9] = system: UACC-257 melanoma
[10] = system: M14 melanoma

## O=C(/C=C/C12c3ccccc3C(c3ccccc31)C1C(=O)NC(=O)C12)c1ccc(F)cc1 (stereo not given)
[1]
  growth: 22.2%
[2]
  growth: 6.1% (active)
[3]
  growth: 20.2%
[4]
  growth: 11.9%
[5]
  growth: -35.4% (active)
[6]
  growth: 31.3%
[7]
  growth: 11.5%
[8]
  growth: 6.05% (active)
[9]
  growth: 27.3%
[10]
  growth: 10.2%

## COc1cc2c(c(OC)c1OC)C(=O)N[C@@H]1[C@@H](O)[C@@H](O)[C@H](O)C[C@@H]21
[1]
  growth: 110%
[2]
  growth: 96.6%
[3]
  growth: 108%
[4]
  growth: 106%
[5]
  growth: 102%
[6]
  growth: 103%
[7]
  growth: 98.3%
[8]
  growth: 100%
[9]
  growth: 100%
[10]
  growth: 98.5%

## CC/C=C\C/C=C/C=C1/C(=O)C=C[C@@H]1C/C=C\CCCC(=O)OC
[1]
  growth: 40.1%
[2]
  growth: 2.34% (active)
[3]
  growth: 35%
[4]
  growth: 4.18% (active)
[5]
  growth: 32.9%
[6]
  growth: 21.9%
[7]
  growth: 81.8%
[8]
  growth: 26.8%
[9]
  growth: 66.5%
[10]
  growth: 32.1%

## C=C(CN1CC=CCC1)[C@@H]1CC[C@]2(CO)CC[C@]3(C)[C@H](CC[C@@H]4[C@@]5(C)CC[C@H](O)C(C)(C)[C@@H]5CC[C@]43C)[C@@H]12
[1]
  growth: 106%
[2]
  growth: 77%
[3]
  growth: 101%
[4]
  growth: 116%
[5]
  growth: 106%
[6]
  growth: 101%
[7]
  growth: 102%
[8]
  growth: 91.1%
[9]
  growth: 111%
[10]
  growth: 96.1%

## O=C(/C=C/c1cccc(Cl)c1)c1cccc(OCCCCOc2cccc(C(=O)/C=C/c3cccc(Cl)c3)c2)c1
[1]
  growth: 97.4%
[2]
  growth: 91.4%
[3]
  growth: 96.8%
[4]
  growth: 97.1%
[5]
  growth: 89.9%
[6]
  growth: 96.6%
[7]
  growth: 103%
[8]
  growth: 96.6%
[9]
  growth: 89.7%
[10]
  growth: 85.5%

## O=C(CN1CCN(c2cc3c(cc2F)c(=O)c(C(=O)O)cn3C2CC2)CC1)N/N=C/c1ccncc1
[1]
  growth: 106%
[2]
  growth: 91.7%
[3]
  growth: 103%
[4]
  growth: 98.4%
[5]
  growth: 110%
[6]
  growth: 92.8%
[7]
  growth: 96.6%
[8]
  growth: 95.6%
[9]
  growth: 87.9%
[10]
  growth: 96.1%

## COc1ccc(NC(=O)c2cccc(C3CCc4c(cc(OC)c(OC)c4OC)O3)c2)cc1 (stereo not given)
[1]
  growth: 63.2%
[2]
  growth: 6.79% (active)
[3]
  growth: 41.7%
[4]
  growth: 31%
[5]
  growth: 53%
[6]
  growth: 50.2%
[7]
  growth: 23.9%
[8]
  growth: 18.9%
[9]
  growth: 46.5%
[10]
  growth: 28.2%

## Cc1c(Cl)cccc1C(=O)Nc1nc2c(s1)CN(C(=O)Nc1cccc(C(F)(F)F)c1)CC2
[1]
  growth: 16.8%
[2]
  growth: 11.2%
[3]
  growth: 44.5%
[4]
  growth: 32.3%
[5]
  growth: -7.27% (active)
[6]
  growth: 35.2%
[7]
  growth: 26%
[8]
  growth: -26.9% (active)
[9]
  growth: 55.7%
[10]
  growth: 18.2%

## COc1ncc2cc1NS(=O)(=O)c1cccc(c1)C(=O)NCC1=CC=C(S1)c1ncnc3c1SC2=C3C
[1]
  growth: 9.14% (active)
[2]
  growth: 4.66% (active)
[3]
  growth: -39.2% (active)
[4]
  growth: 10.9%
[5]
  growth: -62.8% (active)
[6]
  growth: 0.0661% (active)
[7]
  growth: -21.6% (active)
[8]
  growth: -55.3% (active)
[9]
  growth: -1.33% (active)
[10]
  growth: -43.9% (active)

## CC(/C=C1\SC(=S)N(CC(=O)NC(Cc2c[nH]c3ccccc23)C(=O)O)C1=O)=C\c1ccccc1 (stereo not given)
[1]
  growth: 112%
[2]
  growth: 107%
[3]
  growth: 107%
[4]
  growth: 104%
[5]
  growth: 106%
[6]
  growth: 92.8%
[7]
  growth: 104%
[8]
  growth: 104%
[9]
  growth: 100%
[10]
  growth: 103%

## Cn1cc(-c2nonc2-c2c[nH]c3ccccc23)c2ccccc21
[1]
  growth: 17.4%
[2]
  growth: 5.23% (active)
[3]
  growth: 42.9%
[4]
  growth: 0.833% (active)
[5]
  growth: -3.69% (active)
[6]
  growth: 25.8%
[7]
  growth: 8.43% (active)
[8]
  growth: -35.4% (active)
[9]
  growth: 33.2%
[10]
  growth: 7.06% (active)

## Cc1cc(N2CCCCC2)nc(N2CCN(CC(=O)Nc3ccc4c(ccn4Cc4ccccc4)c3)CC2)n1
[1]
  growth: 79.6%
[2]
  growth: 35.4%
[3]
  growth: 70.4%
[4]
  growth: 64.3%
[5]
  growth: 36.2%
[6]
  growth: 80.5%
[7]
  growth: 42.9%
[8]
  growth: 80.3%
[9]
  growth: 71%
[10]
  growth: 50.9%

## CC(O)c1ncc(/C=C2\SC(=S)N(Cc3ccccc3)C2=O)s1 (stereo not given)
[1]
  growth: 89.2%
[2]
  growth: 87.9%
[3]
  growth: 93.2%
[4]
  growth: 94%
[5]
  growth: 102%
[6]
  growth: 89.8%
[7]
  growth: 102%
[8]
  growth: 85%
[9]
  growth: 96.2%
[10]
  growth: 93.8%

## O=C(CN1C(=O)/C(=C/c2ccco2)SC1=S)NCCc1c[nH]c2ccc(F)cc12
[1]
  growth: 108%
[2]
  growth: 101%
[3]
  growth: 108%
[4]
  growth: 102%
[5]
  growth: 110%
[6]
  growth: 93.6%
[7]
  growth: 99.4%
[8]
  growth: 95.2%
[9]
  growth: 113%
[10]
  growth: 106%

## O=C(/C=C\c1ccco1)/C=C/c1ccco1
[1]
  growth: 106%
[2]
  growth: 111%
[3]
  growth: 112%
[4]
  growth: 93.4%
[5]
  growth: 100%
[6]
  growth: 113%
[7]
  growth: 101%
[8]
  growth: 108%
[9]
  growth: 100%
[10]
  growth: 105%

## COc1cc(N2C(=O)[C@H](c3ccccc3)C2c2ccc(SC)cc2)cc(OC)c1OC (stereo not given in full)
[1]
  growth: 6.14% (active)
[2]
  growth: 5.06% (active)
[3]
  growth: 63.3%
[4]
  growth: 28%
[5]
  growth: -4.2% (active)
[6]
  growth: 25.3%
[7]
  growth: -6.29% (active)
[8]
  growth: 8.41% (active)
[9]
  growth: 33.3%
[10]
  growth: 5.09% (active)

## CCC(C)Nc1ccc(NC(C)CC)cc1 (stereo not given)
[1]
  growth: 109%
[2]
  growth: 54.2%
[3]
  growth: 73.4%
[4]
  growth: 82%
[5]
  growth: 81.8%
[6]
  growth: 96.6%
[7]
  growth: 111%
[8]
  growth: 90.7%
[9]
  growth: 21.1%
[10]
  growth: 98.9%

## O=C(Cn1cc(CN2C(=O)c3ccccc3S2(=O)=O)nn1)Nc1cccc(Cl)c1
[1]
  growth: 109%
[2]
  growth: 103%
[3]
  growth: 99.6%
[4]
  growth: 115%
[5]
  growth: 106%
[6]
  growth: 99.4%
[7]
  growth: 115%
[8]
  growth: 110%
[9]
  growth: 113%
[10]
  growth: 100%

## CCOc1ccc(/C=N\N=C\c2ccc(OCC)cc2)cc1
[1]
  growth: 17%
[2]
  growth: 86.7%
[3]
  growth: 115%
[4]
  growth: 83.6%
[5]
  growth: 84.9%
[6]
  growth: 94%
[7]
  growth: 95.9%
[8]
  growth: 96.4%
[9]
  growth: 99%
[10]
  growth: 85.3%

## COC(=O)C1=C(C)NC(C)=C(C(=O)OCC(C)C)C1c1ccccc1[N+](=O)[O-] (stereo not given)
[1]
  growth: 50.6%
[2]
  growth: 18.2%
[3]
  growth: 86.1%
[4]
  growth: 55%
[5]
  growth: 70.2%
[6]
  growth: 66.6%
[7]
  growth: 56.9%
[8]
  growth: 65.6%
[9]
  growth: 81.6%
[10]
  growth: 51.1%

## CN(C)c1ccc(/C=C2/C=C(c3ccccc3)OC2=O)cc1
[1]
  growth: 101%
[2]
  growth: 46.9%
[3]
  growth: 96.2%
[4]
  growth: 109%
[5]
  growth: 89.5%
[6]
  growth: 101%
[7]
  growth: 79.4%
[8]
  growth: 102%
[9]
  growth: 89.2%
[10]
  growth: 86.1%

## CCn1cc(CNc2ccc(C(=O)Nc3cc4cc(OC)c(OC)cc4c(C)n3)cc2)c(C)n1
[1]
  growth: 56.3%
[2]
  growth: 15.6%
[3]
  growth: 25.2%
[4]
  growth: 74.7%
[5]
  growth: 90.9%
[6]
  growth: 48.6%
[7]
  growth: 30.4%
[8]
  growth: 75.5%
[9]
  growth: 48.1%
[10]
  growth: 22.1%

## C=C(C)[C@@H]1CC[C@]2(CO)CC[C@]3(C)[C@H](CC[C@@H]4[C@@]5(C)CCC(NCCc6ccc(O)cc6)C(C)(C)[C@@H]5CC[C@]43C)[C@@H]12 (stereo not given in full)
[1]
  growth: -96.5% (active)
[2]
  growth: -51.2% (active)
[3]
  growth: -81.5% (active)
[4]
  growth: -87.3% (active)
[5]
  growth: -91.2% (active)
[6]
  growth: -88.8% (active)
[7]
  growth: -95.8% (active)
[8]
  growth: -88% (active)
[9]
  growth: -78.2% (active)
[10]
  growth: -84.9% (active)

## CCOC(=O)CSc1nc2sc3c(c2c(=O)n1-c1ccc([N+](=O)[O-])cc1)CCCCC3
[1]
  growth: 63.5%
[2]
  growth: 75.2%
[3]
  growth: 77.7%
[4]
  growth: 50.4%
[5]
  growth: 76.8%
[6]
  growth: 71.2%
[7]
  growth: 59.3%
[8]
  growth: 58.3%
[9]
  growth: 89%
[10]
  growth: 75.3%

## COc1cc(-c2nc3occn3c2-c2ccnc(NCCCNS(=O)(=O)c3ccccc3)n2)ccc1F
[1]
  growth: 52.5%
[2]
  growth: 26.5%
[3]
  growth: 18.4%
[4]
  growth: 45.1%
[5]
  growth: 48.6%
[6]
  growth: 52.8%
[7]
  growth: 46%
[8]
  growth: 78.8%
[9]
  growth: 41.4%
[10]
  growth: 17.2%

## CCOC(=O)c1c(C)nc2ccccc2c1/C=C/c1ccc(OC)cc1
[1]
  growth: 93.1%
[2]
  growth: 42%
[3]
  growth: 87%
[4]
  growth: 74.6%
[5]
  growth: 91.3%
[6]
  growth: 78%
[7]
  growth: 58.8%
[8]
  growth: 85.3%
[9]
  growth: 74%
[10]
  growth: 70.5%
